What all share (experiment): DAPPL (digital affinity profiling via proximity ligation, sequencing); 10 mM Tris-HCl pH 7.5, 50 mM NaCl, 1 mM DTT, 4% glycerol, room temperature, 30 min; GST-TFs on glutathione beads, 16-mer random dsDNA library, 0.1% formaldehyde crosslink after washing; high values mean tight binding
Common to all, as to conditions: protein: recombinant; tags: N-terminal GST; dsDNA, one strand shown

Test [1] concerns the target T1, FLI1 (Homo sapiens, UniProt Q01543 1-452).
T1 sequence: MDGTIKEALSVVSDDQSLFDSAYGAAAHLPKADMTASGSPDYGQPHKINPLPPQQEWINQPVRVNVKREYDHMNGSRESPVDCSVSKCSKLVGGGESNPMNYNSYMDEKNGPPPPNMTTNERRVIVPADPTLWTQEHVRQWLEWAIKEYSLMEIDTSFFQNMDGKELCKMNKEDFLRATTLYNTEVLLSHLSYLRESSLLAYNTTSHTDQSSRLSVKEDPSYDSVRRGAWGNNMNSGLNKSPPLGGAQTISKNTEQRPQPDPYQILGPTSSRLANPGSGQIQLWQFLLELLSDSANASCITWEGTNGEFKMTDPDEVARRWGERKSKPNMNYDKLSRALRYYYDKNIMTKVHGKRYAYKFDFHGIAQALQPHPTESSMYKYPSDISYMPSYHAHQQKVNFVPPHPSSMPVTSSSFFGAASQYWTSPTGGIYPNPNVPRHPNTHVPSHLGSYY
A digest of the protocol: (§1)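 Human transcription factors fused to GST were expressed in yeast, captured on glutathione beads, given DNA barcodes and pooled with a GST-only negative control. Pools were incubated with 200 nmole of a 16-mer random double-stranded DNA library in Tris/NaCl/DTT/glycerol buffer at room temperature for 30 min. They were then washed, crosslinked with 0.1% formaldehyde, proximity-ligated (BsaI/T4 ligase, 1 h, 37 °C), PCR-amplified and sequenced on an Illumina NextSeq500. Binding signal is each 6-mer's read frequency for a factor divided by its frequency for the GST control.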

Test [2] concerns the target T2, ELK1 (Homo sapiens, UniProt P19419 1-428).
T2 sequence: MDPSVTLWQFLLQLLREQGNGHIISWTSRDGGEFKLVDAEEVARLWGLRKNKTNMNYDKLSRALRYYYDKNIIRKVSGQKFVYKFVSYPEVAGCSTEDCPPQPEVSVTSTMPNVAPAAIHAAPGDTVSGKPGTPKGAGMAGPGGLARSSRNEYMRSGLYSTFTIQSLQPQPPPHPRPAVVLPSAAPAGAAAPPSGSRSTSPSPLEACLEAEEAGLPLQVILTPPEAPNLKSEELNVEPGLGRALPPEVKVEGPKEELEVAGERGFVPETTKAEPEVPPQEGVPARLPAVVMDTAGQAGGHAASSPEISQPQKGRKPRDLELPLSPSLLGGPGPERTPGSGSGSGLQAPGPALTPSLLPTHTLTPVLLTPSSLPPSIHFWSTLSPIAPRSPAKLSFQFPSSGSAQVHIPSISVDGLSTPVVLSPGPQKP
The gist of the method:
as §1

In test [3] the target is T3, GABPA (Homo sapiens, UniProt Q06546 1-454).
T3 sequence: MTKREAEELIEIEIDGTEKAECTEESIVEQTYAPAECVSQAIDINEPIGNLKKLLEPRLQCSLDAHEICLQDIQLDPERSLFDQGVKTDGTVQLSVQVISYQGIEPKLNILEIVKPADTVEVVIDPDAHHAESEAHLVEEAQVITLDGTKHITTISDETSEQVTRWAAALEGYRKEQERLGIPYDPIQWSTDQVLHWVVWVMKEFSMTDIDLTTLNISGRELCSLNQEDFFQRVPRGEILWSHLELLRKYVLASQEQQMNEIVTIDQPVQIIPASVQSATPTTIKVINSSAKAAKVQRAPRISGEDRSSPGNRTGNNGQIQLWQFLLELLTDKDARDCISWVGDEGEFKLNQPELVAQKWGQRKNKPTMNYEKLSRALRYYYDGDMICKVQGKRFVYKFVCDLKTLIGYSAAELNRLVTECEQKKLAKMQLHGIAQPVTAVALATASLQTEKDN
The gist of the method:
as §1

The target in test [4] is T4, ERG (Homo sapiens, UniProt P11308 1-479).
T4 sequence: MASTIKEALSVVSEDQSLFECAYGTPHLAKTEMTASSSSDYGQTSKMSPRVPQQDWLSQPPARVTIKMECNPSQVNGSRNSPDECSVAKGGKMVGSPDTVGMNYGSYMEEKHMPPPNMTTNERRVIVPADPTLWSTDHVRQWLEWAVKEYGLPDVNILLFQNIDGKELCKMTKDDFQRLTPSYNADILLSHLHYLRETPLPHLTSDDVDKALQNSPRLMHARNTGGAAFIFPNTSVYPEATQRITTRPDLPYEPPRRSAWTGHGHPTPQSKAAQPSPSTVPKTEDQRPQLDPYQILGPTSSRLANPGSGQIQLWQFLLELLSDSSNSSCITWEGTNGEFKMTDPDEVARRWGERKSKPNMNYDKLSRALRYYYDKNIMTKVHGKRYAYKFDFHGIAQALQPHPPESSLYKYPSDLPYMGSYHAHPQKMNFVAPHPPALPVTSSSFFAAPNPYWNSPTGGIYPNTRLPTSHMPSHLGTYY
The gist of the method:
as §1

The target in test [5] is ELF1 (Homo sapiens, UniProt P32519 1-619). The gist of the method:
as §1

In test [6] the target is T5, EHF (Homo sapiens, UniProt Q9NZC4 1-300).
T5 sequence: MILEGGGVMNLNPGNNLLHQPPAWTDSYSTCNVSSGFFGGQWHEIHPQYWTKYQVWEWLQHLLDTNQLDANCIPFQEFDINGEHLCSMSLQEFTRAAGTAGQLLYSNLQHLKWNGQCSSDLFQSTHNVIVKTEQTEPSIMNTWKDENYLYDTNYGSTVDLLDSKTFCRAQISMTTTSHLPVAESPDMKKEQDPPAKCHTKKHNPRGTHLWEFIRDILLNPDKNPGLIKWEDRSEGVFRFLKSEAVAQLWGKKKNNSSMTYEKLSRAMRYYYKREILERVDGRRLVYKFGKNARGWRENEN
A digest of the protocol: as §1

Test [7] addresses T6, SPIC (Homo sapiens, UniProt Q8N5J4 1-248).
T6 sequence: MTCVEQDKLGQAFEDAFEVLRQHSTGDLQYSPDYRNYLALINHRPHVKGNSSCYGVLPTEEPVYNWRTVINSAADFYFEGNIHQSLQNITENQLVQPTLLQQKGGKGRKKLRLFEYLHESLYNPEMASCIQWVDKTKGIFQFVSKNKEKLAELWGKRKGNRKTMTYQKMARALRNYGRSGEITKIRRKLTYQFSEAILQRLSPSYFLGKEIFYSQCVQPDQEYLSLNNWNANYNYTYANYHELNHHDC
A digest of the protocol: as §1

Test [8] deals with ELF4 (Homo sapiens, UniProt Q99607 1-663). A digest of the protocol:
as §1

The target of test [9] is T7, ETV2 (Homo sapiens, UniProt O00321 1-342).
T7 sequence: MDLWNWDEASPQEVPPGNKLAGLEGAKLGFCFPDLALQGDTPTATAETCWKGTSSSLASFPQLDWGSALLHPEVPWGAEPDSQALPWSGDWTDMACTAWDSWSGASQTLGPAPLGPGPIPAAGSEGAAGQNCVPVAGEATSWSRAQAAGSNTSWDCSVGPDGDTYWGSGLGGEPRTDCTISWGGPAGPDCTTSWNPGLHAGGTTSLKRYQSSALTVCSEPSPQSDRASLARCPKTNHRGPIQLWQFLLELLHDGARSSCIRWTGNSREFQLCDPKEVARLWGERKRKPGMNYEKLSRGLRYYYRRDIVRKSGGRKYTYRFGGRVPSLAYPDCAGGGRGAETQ
The gist of the method: as §1

Test [10] has as its target T8, ELF3 (Homo sapiens, UniProt P78545 1-371).
T8 sequence: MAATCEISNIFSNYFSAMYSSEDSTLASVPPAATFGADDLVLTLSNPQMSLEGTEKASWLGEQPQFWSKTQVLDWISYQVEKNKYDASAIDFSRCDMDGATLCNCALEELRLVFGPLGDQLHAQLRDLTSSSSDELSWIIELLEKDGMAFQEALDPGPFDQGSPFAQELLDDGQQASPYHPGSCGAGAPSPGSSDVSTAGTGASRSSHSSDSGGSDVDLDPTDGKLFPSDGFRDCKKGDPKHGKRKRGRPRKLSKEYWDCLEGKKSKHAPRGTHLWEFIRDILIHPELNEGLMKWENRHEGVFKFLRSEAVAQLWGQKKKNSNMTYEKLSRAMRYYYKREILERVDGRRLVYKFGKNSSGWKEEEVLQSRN
The gist of the method:
as §1

Test [11] has as its target ETV1 (Homo sapiens, UniProt P50549 1-477). The gist of the method:
as §1

The target in test [12] is T9, ERF (Homo sapiens, UniProt P50548 1-548).
T9 sequence: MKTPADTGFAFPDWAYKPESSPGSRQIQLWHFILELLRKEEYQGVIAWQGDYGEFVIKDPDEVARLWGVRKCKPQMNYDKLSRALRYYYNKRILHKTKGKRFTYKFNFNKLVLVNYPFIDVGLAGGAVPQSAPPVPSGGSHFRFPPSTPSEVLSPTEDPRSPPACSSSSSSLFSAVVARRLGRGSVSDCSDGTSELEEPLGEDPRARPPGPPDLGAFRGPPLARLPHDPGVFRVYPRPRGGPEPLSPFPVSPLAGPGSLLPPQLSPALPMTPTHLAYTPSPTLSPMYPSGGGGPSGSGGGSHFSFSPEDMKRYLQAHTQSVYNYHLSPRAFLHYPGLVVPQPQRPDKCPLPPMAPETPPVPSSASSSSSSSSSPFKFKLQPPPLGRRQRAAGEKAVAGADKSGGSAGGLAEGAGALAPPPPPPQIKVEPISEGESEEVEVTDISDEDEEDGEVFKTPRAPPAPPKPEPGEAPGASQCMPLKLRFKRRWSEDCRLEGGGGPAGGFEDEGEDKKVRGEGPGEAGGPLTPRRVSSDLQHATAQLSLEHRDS
The gist of the method:
as §1

The target in test [13] is T10, ETV3L (Homo sapiens, UniProt Q6ZN32 1-361).
T10 sequence: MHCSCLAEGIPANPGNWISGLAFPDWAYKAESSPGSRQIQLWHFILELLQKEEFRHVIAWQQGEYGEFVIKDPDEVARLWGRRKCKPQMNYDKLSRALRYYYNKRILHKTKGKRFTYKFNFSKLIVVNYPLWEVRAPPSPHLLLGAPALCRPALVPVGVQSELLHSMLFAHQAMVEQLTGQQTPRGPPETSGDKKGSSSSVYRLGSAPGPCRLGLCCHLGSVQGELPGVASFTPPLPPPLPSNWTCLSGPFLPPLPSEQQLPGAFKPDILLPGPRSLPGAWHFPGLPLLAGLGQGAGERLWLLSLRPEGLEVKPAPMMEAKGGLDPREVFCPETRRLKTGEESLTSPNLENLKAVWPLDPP
The gist of the method: as §1

The target of test [14] is T11, ETV7 (Homo sapiens, UniProt Q9Y603 1-341).
T11 sequence: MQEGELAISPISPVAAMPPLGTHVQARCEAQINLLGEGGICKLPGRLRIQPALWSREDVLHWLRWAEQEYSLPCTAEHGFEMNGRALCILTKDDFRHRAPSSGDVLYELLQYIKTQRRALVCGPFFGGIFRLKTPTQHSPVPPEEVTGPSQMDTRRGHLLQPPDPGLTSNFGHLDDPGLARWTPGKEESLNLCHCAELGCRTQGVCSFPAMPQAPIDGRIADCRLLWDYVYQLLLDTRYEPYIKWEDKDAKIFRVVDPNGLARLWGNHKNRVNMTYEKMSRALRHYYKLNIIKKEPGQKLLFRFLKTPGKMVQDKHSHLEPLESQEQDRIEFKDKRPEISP
A digest of the protocol: as §1

The target of test [15] is ETV6 (Homo sapiens, UniProt P41212 1-452). A digest of the protocol:
as §1

ETV6, sequence (P41212 whole entry): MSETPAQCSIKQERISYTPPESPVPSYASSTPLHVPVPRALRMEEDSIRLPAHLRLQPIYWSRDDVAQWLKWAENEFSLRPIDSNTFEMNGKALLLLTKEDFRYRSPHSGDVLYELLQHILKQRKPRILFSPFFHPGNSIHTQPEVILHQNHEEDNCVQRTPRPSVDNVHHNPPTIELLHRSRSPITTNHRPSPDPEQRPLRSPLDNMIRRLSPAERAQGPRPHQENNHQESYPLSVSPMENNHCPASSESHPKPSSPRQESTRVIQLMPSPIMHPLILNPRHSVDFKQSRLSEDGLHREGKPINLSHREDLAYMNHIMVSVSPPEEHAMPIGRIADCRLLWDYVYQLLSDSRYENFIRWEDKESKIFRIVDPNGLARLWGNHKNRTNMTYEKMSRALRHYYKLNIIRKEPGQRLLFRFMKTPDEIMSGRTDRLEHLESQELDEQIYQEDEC
ETV1, sequence (P50549 whole entry): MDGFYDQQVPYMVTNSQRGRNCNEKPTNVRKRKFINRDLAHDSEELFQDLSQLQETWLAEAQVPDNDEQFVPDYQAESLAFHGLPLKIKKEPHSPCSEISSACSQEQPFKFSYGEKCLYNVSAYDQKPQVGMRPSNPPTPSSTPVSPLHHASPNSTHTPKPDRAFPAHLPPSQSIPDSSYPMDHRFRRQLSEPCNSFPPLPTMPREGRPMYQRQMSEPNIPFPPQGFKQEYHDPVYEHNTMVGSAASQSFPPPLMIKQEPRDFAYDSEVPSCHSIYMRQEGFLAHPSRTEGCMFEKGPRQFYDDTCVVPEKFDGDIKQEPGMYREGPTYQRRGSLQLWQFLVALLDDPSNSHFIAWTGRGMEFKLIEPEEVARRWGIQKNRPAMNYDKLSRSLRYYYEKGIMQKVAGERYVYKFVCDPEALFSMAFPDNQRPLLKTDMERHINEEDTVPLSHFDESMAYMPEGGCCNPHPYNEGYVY
ELF4, sequence (Q99607 whole entry): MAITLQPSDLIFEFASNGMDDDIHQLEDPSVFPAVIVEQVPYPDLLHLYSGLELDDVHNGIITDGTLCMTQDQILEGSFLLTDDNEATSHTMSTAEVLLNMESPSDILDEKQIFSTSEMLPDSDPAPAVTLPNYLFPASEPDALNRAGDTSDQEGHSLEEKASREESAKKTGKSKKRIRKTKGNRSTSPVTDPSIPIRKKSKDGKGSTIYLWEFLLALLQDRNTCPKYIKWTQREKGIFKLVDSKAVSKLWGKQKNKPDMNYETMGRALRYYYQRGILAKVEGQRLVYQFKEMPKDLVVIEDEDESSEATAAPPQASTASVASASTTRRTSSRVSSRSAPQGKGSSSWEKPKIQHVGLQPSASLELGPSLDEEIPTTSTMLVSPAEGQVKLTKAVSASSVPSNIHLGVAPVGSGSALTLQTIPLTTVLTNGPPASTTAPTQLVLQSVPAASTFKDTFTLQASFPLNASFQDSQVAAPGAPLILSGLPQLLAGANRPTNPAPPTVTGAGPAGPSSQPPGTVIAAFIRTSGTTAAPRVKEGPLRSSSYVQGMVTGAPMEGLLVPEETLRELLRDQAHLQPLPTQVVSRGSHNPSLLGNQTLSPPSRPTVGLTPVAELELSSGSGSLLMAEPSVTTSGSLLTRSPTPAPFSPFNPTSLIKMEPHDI
ELF1, sequence (P32519 whole entry): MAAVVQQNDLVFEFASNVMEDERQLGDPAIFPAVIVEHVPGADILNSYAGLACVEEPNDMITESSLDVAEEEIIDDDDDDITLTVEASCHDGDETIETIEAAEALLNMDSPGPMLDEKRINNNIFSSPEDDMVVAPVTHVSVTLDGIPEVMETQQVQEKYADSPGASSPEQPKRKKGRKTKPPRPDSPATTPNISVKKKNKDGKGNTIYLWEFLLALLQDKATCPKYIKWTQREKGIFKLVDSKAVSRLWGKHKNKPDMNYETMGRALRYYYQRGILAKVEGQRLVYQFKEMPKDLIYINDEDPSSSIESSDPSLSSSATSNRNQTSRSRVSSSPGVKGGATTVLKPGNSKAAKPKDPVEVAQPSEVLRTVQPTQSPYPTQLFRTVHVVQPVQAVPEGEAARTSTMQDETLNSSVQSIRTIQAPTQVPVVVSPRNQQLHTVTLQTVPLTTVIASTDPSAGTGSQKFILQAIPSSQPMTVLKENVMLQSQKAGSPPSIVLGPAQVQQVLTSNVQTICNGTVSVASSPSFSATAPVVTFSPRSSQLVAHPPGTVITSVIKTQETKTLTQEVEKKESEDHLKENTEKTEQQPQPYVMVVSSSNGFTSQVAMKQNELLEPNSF

On to CACACC, for which the binding signal in test [1] is 1.07 fold enrichment (6-mer frequency, TF over GST control); in [2] it was 1.07 fold enrichment (6-mer frequency, TF over GST control); in test [3], 1.01 fold enrichment (6-mer frequency, TF over GST control); in test [4] it was 1.04 fold enrichment (6-mer frequency, TF over GST control); in test [5], 1.02 fold enrichment (6-mer frequency, TF over GST control); in test [6] it was 1.04 fold enrichment (6-mer frequency, TF over GST control). The binding signal in test [7] is 1.09 fold enrichment (6-mer frequency, TF over GST control); in test [8] it was 1.06 fold enrichment (6-mer frequency, TF over GST control); in [9], 1.03 fold enrichment (6-mer frequency, TF over GST control); in test [10], 1.02 fold enrichment (6-mer frequency, TF over GST control); in test [11] it was 1.14 fold enrichment (6-mer frequency, TF over GST control); in [12] it was 1.02 fold enrichment (6-mer frequency, TF over GST control). Also, the binding signal in test [13] was 1.02 fold enrichment (6-mer frequency, TF over GST control); in test [14] it was 1.01 fold enrichment (6-mer frequency, TF over GST control); in [15] it was 1.01 fold enrichment (6-mer frequency, TF over GST control).

For the origin of these results see PMC7862700, “An all-to-all approach to the identification of sequence-specific readers for epigenetic DNA modifications on cytosine”.
